Among the data in the supplement of paper PMC9177965 are cell viability activity values, retold here.

Several values for one entry are separate records, joined by “and”; a condition that tells them apart may be missing. Equal values may be shown once.

For this test, the system named is HT29 RNF43 G659fs (RNF43 659mut, CRISPR-edited). Put plainly: cell viability activity relative to DMSO (negative = inhibition); higher = more viable cells (less growth inhibition). As to conditions: 5 µM; 96 h. Here is the method:
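Broad Repurposing Library primary screen at a single dose of 5 uM. HT29 sg-Ctrl and HT29 RNF43 G659fs CRISPR-edited isogenic cells were seeded at 2500 cells/well in 384-well plates in duplicate and treated for 96 h. Viability was read by CellTiter-Glo and reported as % activity relative to DMSO, with MG132 as the positive control (negative = growth inhibition).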
As for `CCCCCCCCCCCCCCCC[n+]1ccccc1`, the cell viability activity was -92.7%.

As to `COc1cc2cc(c1Cl)N(C)C(=O)C[C@H](OC(=O)C(C)C)[C@]1(C)O[C@@H]1[C@H](C)[C@@H]1C[C@@](O)(NC(=O)O1)[C@H](OC)/C=C/C=C(\C)C2`, the cell viability activity is -66.8%.

Take `NC(=O)c1cn([C@@H]2O[C@H](CO)[C@@H](O)[C@H]2O)c2ncnc(N)c12`: the cell viability activity was -95.1%.

For the compound `CC(=O)O[C@@]12CO[C@@H]1C[C@H](O)[C@@]1(C)C(=O)[C@H](O)C3=C(C)[C@@H](O)C[C@@](O)([C@@H](OC(=O)c4ccccc4)[C@H]21)C3(C)C`, the cell viability activity is -37.1%. Take `CCN(CC)CCO[C@H]1CC[C@@]2(C)C(=CC[C@@H]3[C@@H]2CC[C@]2(C)C(=O)CC[C@@H]32)C1`: the cell viability activity was -67.5%. As for `CC(C)[C@]12O[C@H]1[C@@H]1O[C@]13[C@]1(O[C@H]1C[C@H]1C4=C(CC[C@@]13C)C(=O)OC4)[C@@H]2O`, the cell viability activity is -90.2% and -88.7%. With `CC(=O)O[C@H]1C[C@H](O[C@H]2[C@@H](O)C[C@H](O[C@H]3[C@@H](O)C[C@H](O[C@H]4CC[C@@]5(C)[C@H](CC[C@@H]6[C@@H]5C[C@@H](O)[C@]5(C)[C@@H](C7=CC(=O)OC7)CC[C@]65O)C4)O[C@@H]3C)O[C@@H]2C)O[C@H](C)[C@H]1O[C@@H]1O[C@H](CO)[C@@H](O)[C@H](O)[C@H]1O`, the cell viability activity is -89.7%. For `CC1CC(C)C(=O)C(C(O)CC2CC(=O)NC(=O)C2)C1` (stereo not drawn) the value was -82.5%; for `CN(C)C(=S)SSC(=S)N(C)C`, -72.8%; for `C[C@]12CC[C@H](O)C[C@H]1CC[C@@H]1[C@@H]2CC[C@]2(C)[C@@H](C3=CC(=O)OC3)CC[C@]12O`, -87.2%. The result for `CN1CCN(c2cccc3[nH]c(=O)oc23)CC1` reads -64.6%. For `C[C@]12CC[C@H]3[C@@H](CC[C@]4(O)C[C@@H](O)CC[C@]34C=O)[C@@]1(O)CC[C@@H]2C1=CC(=O)OC1` the value was -81.8%; for `O=C1/C(=C/c2ccccc2)C[C@@]2(O)C3Cc4ccc(O)c5c4[C@@]2(CCN3CC2CC2)[C@H]1O5`, -81.4%.
